Experimental data taken from PubChem BioAssay AID1159577 (Broad Institute, 2015).
Screen size: about 1,300 compounds; about 240 (18%) were called active. Not shown: some 8% with an inconclusive outcome. The rule behind the calls is not given here. Not all results are given here. Entries that show only a call come without a potency. Potency and affinity values are given separately.

Test: toxicity to human hepatoma HepG2 cells – cell-based, cherry-picked samples, cytotoxicity control, dose response (AID 1159577)
Settings: HepG2 cytotoxicity counterscreen, plate reader; series mostly up to 19.5 µM

**Q.** For COc1ccc(S(=O)(=O)N2CCC3(CC2)CN(Cc2ccncc2)[C@H](CO)c2[nH]c4cc(OC)ccc4c23)cc1, which outcome is on record?
**A.** inactive

**Q.** Which outcome does the source give for COc1cccc(-c2ccc3c(c2)[C@H]2[C@H](CCN2C(=O)C2CCCCC2)[C@@H](CO)N3)c1 here?
**A.** inactive

**Q.** For C[C@@H]1CN([C@@H](C)CO)C(=O)c2cccc(NC(=O)c3nc4ccccc4s3)c2O[C@H]1CN(C)C(=O)NC1CCCCC1, which outcome is on record?
**A.** inactive

**Q.** Which outcome does the source give for OC[C@H]1[C@@H](c2ccc(-c3cccnc3)cc2)[C@H]2CN(CC3CC3)CCCCN21 here?
**A.** inactive

**Q.** For N#C[C@@H]1[C@H](c2ccc(-c3cccc(F)c3)cc2)[C@@H](CO)N1C(=O)NC1CCCC1, which outcome is on record?
**A.** inactive

**Q.** Which outcome does the source give for N#C[C@@H]1[C@H](c2ccc(-c3cccc(F)c3)cc2)[C@H](CO)N1C(=O)NC1CCCC1 here?
**A.** inactive

**Q.** For OC[C@H]1[C@@H](c2ccc(-c3cccnc3)cc2)[C@@H]2CN(CC3CC3)CCCCN12, which outcome is on record?
**A.** inactive

**Q.** For OC[C@@H]1Nc2ccc(C3=CCCCC3)cc2[C@@H]2[C@H]1CCN2Cc1nccs1, which outcome is on record?
**A.** inactive

**Q.** For C[C@H]1CN([C@@H](C)CO)C(=O)c2c(c3ccccc3n2C)-c2ccccc2CO[C@@H]1CN(C)Cc1ccc(Oc2ccccc2)cc1, which outcome is on record?
**A.** inactive

**Q.** Which outcome does the source give for C[C@@H]1CN([C@@H](C)CO)C(=O)c2c(c3ccccc3n2C)-c2ccccc2CO[C@H]1CN(C)Cc1ccc(Cl)c(Cl)c1 here?
**A.** inactive

**Q.** Which outcome does the source give for C[C@@H]1CN([C@@H](C)CO)C(=O)c2c(c3ccccc3n2C)-c2ccccc2CO[C@@H]1CN(C)C(=O)c1cc(Cl)cc(Cl)c1 here?
**A.** inactive

**Q.** For C[C@@H]1CN([C@@H](C)CO)C(=O)c2c(c3ccccc3n2C)-c2ccccc2CO[C@@H]1CN(C)Cc1ccc(Oc2ccccc2)cc1, which outcome is on record?
**A.** inactive

**Q.** Which outcome does the source give for C[C@@H]1CN([C@H](C)CO)S(=O)(=O)c2ccc(-c3cccc(C(=O)N(C)C)c3)cc2O[C@H]1CN(C)Cc1ccc2c(c1)OCO2 here?
**A.** inactive

**Q.** For COCC#Cc1ccc(CC[C@H]2O[C@H]3CC[C@H](CO)O[C@H]3C[C@@H]2n2cc(C3CC3)nn2)cc1, which outcome is on record?
**A.** inactive

**Q.** With COc1cccc(NC(=O)N2CC(=O)N3[C@H](CO)[C@@H](c4ccc(C#CCC5CCCC5)cc4)[C@H]3C2)c1 as the molecule, how does the outcome read?
**A.** inactive

**Q.** Which outcome does the source give for COc1ccc2c3c(n(C)c2c1)[C@H](CO)N(C(=O)Nc1ccc(F)cc1)CC31CCN(Cc2cccnc2)CC1 here?
**A.** inactive

**Q.** Which outcome does the source give for Cc1ccc(-c2ccc([C@H]3[C@@H](CO)N4C(=O)CN(C(=O)Nc5cccc(F)c5)C[C@H]34)cc2)cc1 here?
**A.** inactive

**Q.** For COc1cccc(C#Cc2ccc([C@H]3[C@@H](CO)N4C(=O)CN(C(=O)Cc5ccccc5)C[C@H]34)cc2)c1, which outcome is on record?
**A.** inactive

**Q.** With C[C@H]1CN([C@@H](C)CO)C(=O)c2c(c3ccccc3n2C)-c2ccccc2CO[C@H]1CN(C)C(=O)c1cc(Cl)cc(Cl)c1 as the molecule, how does the outcome read?
**A.** inactive

**Q.** For CCS(=O)(=O)N1CCC2(CC1)CN(Cc1cc(F)ccc1F)[C@H](CO)c1c2c2ccc(OC)cc2n1C, which outcome is on record?
**A.** inactive

**Q.** For CCCNC(=O)Nc1ccc2c(c1)OC[C@@H](C)N(CC1CCCC1)C[C@@H](C)[C@H](OC)CN(C)C2=O, which outcome is on record?
**A.** inactive

**Q.** With COc1ccc2c3c([nH]c2c1)[C@H](CO)N(Cc1ccccc1OC)CC31CCN(S(=O)(=O)c2ccccc2)CC1 as the molecule, how does the outcome read?
**A.** inactive

**Q.** For COc1ccc2c3c([nH]c2c1)[C@H](CO)N(C(=O)C1CCOCC1)CC31CCN(Cc2nccs2)CC1, which outcome is on record?
**A.** inactive

**Q.** For O=C(C[C@H]1C[C@@H]2c3cc(NS(=O)(=O)c4ccc(F)cc4)ccc3O[C@@H]2[C@@H](CO)O1)N1CCc2ccccc2C1, which outcome is on record?
**A.** inactive

**Q.** With O=C(c1ccccc1F)N1CC(=O)N2[C@H](C1)[C@@H](c1ccc(-c3cccnc3)cc1)[C@@H]2CO as the molecule, how does the outcome read?
**A.** inactive

**Q.** Which outcome does the source give for N#C[C@@H]1[C@@H](c2ccccc2C2=CCCC2)[C@H](CO)N1C(=O)C1CC1 here?
**A.** inactive

**Q.** For COc1ccc(NC(=O)N2CCCCN3[C@H](CO)[C@H](c4ccc(C#CCC(C)C)cc4)[C@@H]3C2)cc1, which outcome is on record?
**A.** inactive

**Q.** For O=C(Nc1ccccc1)N1CCCCN2[C@H](CO)[C@H](c3ccc(C#Cc4ccccc4)cc3)[C@@H]2C1, which outcome is on record?
**A.** inactive

**Q.** Which outcome does the source give for O=C(Nc1ccccc1)N1CCCCN2[C@@H](CO)[C@H](c3ccc(C#Cc4cccnc4)cc3)[C@@H]2C1 here?
**A.** inactive

**Q.** With COc1ccc(NC(=O)N2CCCCN3[C@@H](CO)[C@H](c4ccc(C#Cc5ccccn5)cc4)[C@@H]3C2)cc1 as the molecule, how does the outcome read?
**A.** inactive

**Q.** For O=C(Nc1cccc(F)c1)N1CCCCN2[C@H](CO)[C@H](c3ccc(C#Cc4ccccc4)cc3)[C@@H]2C1, which outcome is on record?
**A.** inactive

**Q.** Which outcome does the source give for O=C(Nc1cccc(F)c1)N1CCCCN2[C@@H](CO)[C@H](c3ccc(C#Cc4cccnc4)cc3)[C@@H]2C1 here?
**A.** inactive

**Q.** For COc1ccc(C#Cc2ccc3c(c2)[C@H]2[C@H](CCN2C(=O)c2ccccn2)[C@@H](CO)N3)cc1, which outcome is on record?
**A.** inactive

**Q.** Which outcome does the source give for COc1ccc(NC(=O)N2CCC3(CC2)CN(C(=O)C2CCC2)[C@H](CO)c2c3c3ccc(OC)cc3n2C)cc1 here?
**A.** inactive

**Q.** For C[C@@H]1CN([C@H](C)CO)C(=O)c2c(c3ccccc3n2C)-c2ccccc2CO[C@H]1CN(C)S(=O)(=O)c1ccc(C(F)(F)F)cc1, which outcome is on record?
**A.** inactive

**Q.** With C[C@@H]1CN([C@@H](C)CO)C(=O)c2c(c3ccccc3n2C)-c2ccccc2CO[C@H]1CN(C)C(=O)Cc1ccccc1 as the molecule, how does the outcome read?
**A.** inactive

**Q.** With CCC(=O)N1CC2(C1)[C@@H](c1ccc(-c3cccc(OC)c3)cc1)[C@@H](CO)N2C(C)=O as the molecule, how does the outcome read?
**A.** inactive

**Q.** For CO[C@H]1CN(C)C(=O)c2cc(NC(=O)C3CC3)ccc2OC[C@H](C)N(Cc2cc(F)ccc2F)C[C@@H]1C, which outcome is on record?
**A.** inactive

**Q.** With COc1ccc(S(=O)(=O)Nc2ccc3c(c2)CC(=O)N([C@@H](C)CO)C[C@H](C)[C@H](CN(C)S(=O)(=O)c2ccc(C)cc2)O3)cc1 as the molecule, how does the outcome read?
**A.** inactive

**Q.** With Cc1ccc(S(=O)(=O)N(C)C[C@H]2OCc3ccccc3-c3c(n(C)c4ccccc34)C(=O)N([C@@H](C)CO)C[C@H]2C)cc1 as the molecule, how does the outcome read?
**A.** inactive

**Q.** Which outcome does the source give for COc1ccc(NC(=O)N2CCCCN3[C@H](CO)[C@H](c4ccc(C#Cc5ccccc5)cc4)[C@@H]3C2)cc1 here?
**A.** inactive

**Q.** For COc1ccc(C#Cc2ccc([C@H]3[C@H]4CN(C(=O)Nc5ccccc5)CCCCN4[C@H]3CO)cc2)cc1, which outcome is on record?
**A.** inactive

**Q.** For COc1ccc(NC(=O)Nc2ccc3c(c2)[C@H]2C[C@H](CC(=O)N4CCc5ccccc5C4)O[C@H](CO)[C@H]2O3)cc1, which outcome is on record?
**A.** inactive
